# Assay outcomes deposited in PubChem by National Center for Advancing Translational Sciences (NCATS).
# In the library only some 2.4% were active in any assay of this set; here they are far more common.
# D2 ag-1 = agonists of human D2 dopamine receptor | P14416 | HEK293 T-REx D2 cells, calcium flux agonist mode | activation, % at 2 µM | 0.53% of 340,000 active | AID 485358;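 active = activation over 3 SD above normal in the single-dose calcium agonist read, cut at about 30% in these data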; also: 0% is about no effect
# Target sequence (P14416 whole entry, looked up): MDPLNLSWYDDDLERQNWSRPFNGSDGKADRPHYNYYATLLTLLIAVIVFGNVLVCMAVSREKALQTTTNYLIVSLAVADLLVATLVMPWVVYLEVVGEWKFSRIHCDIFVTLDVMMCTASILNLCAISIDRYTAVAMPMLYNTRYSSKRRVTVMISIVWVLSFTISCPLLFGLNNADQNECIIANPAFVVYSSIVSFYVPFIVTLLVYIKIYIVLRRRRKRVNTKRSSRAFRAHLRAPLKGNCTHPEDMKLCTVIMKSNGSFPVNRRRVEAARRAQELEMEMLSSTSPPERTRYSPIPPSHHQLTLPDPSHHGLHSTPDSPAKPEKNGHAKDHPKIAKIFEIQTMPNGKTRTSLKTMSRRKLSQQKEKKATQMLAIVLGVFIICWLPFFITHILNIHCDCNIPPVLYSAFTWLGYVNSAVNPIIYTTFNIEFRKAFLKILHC
#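 Tetracycline-induced HEK293 Trex cells with D2 receptor force-coupled to calcium signaling, plated overnight at 30 C and loaded with no-wash calcium dye. Calcium flux read kinetically for 180 s after compound addition; responses flag agonists.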
# D2 PAM-1 = positively modulates the human D2 dopamine receptor allosterically; P14416; AID 485347; HEK293 T-REx D2, calcium flux, EC20 dopamine potentiation; potentiation, % at 10 µM; 0.34% of 340,000 active;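 active = potentiation over 3 SD above the plate norm, cut at about 30% in these data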; also: 0% is about no effect
#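 Tetracycline-induced Hek293 Trex D2 cells, force-coupled to calcium, loaded with no-wash calcium dye. Compound added with 180 s kinetic read for agonism, then EC20 dopamine and a further 180 s read for potentiation.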
# D2 antagonist = antagonizes the human D2 dopamine receptor | HEK293 TREx D2 cells, calcium flux, dopamine EC80 | inhibition, % at 10 µM | 2% of 340,000 active | AID 485344; in the data active = inhibition above about 30%; inactive = below that, where a call was filed; also: 0% is about no effect
#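 Measurement of antagonist activity uses fluorescent calcium dye in inducible HEK293 T-REx D2 cells: 10 s baseline, compound addition with 180 s read, EC80 dopamine addition with a further 180 s read.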
# D2 ag-2 = agonists of human D2 dopamine receptor (beta-arrestin) | P14416 | DiscoveRx PathHunter D2 beta-arrestin, luminescence, 90 min; 100% = 57 uM dopamine signal | activation, % (no concentration beside the values) | 0.084% of 360,000 active | AID 624465; in the data active = activation above about 40%; inconclusive = between about 15% and that limit
#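 DiscoveRx PathHunter D2 beta-arrestin cells (2,100/well) attached overnight, then compound-stimulated 90 min at 37 C in HBSS/10 mM HEPES/0.1% Tween-20 buffer; beta-galactosidase complementation read by luminescence after 1 h at ambient temperature. Dopamine 57 uM final (EC100) as control.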
# D2 PAM-2 = potentiates the human D2 dopamine receptor allosterically | DiscoveRx D2 beta-arrestin cells, luminescence, 90 min; 100% = 57 uM dopamine signal | potentiation, % (test concentration not listed) | 0.23% of 360,000 active | AID 624464; in the data active = potentiation above about 50%; inconclusive = mostly about 30% to 49%
#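 PathHunter D2 cells, attached overnight at 37 deg C, received compound in DMSO plus dopamine at EC20 (50 nM final) for 90 min at 37 deg C. Beta-arrestin recruitment was read as luminescence after 1 h with detection reagent at ambient temperature.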
# An asterisk follows results filed as active; ? = inconclusive; . = not tested or not shown; ! = not active in a repeat.
SMILES,D2 ag-1,D2 PAM-1,D2 antagonist,D2 ag-2,D2 PAM-2
O=C1CC2(CCN(C(=O)c3ccccc3Cl)CC2)Oc2ccccc21,0,5,12,-2,-6
N#CCSc1ncccc1-c1nc2ccccc2[nH]1,1,37*,14,-1,-4
CCC(C)c1ccccc1OCCOCCN1CCCC1 (stereo unspecified),-2,-17,54*,1,-27
O=C(COC(=O)CCS(=O)(=O)c1ccccc1)NC(=O)c1ccc(OC(F)F)cc1,1,-6,7,-1,-3
CON/C=C(\C=Nc1ccccc1)c1ncc(C(F)(F)F)cc1Cl,1,34*,-4,-1,-8
CNc1ccc2c3c(cccc13)C(=O)N(C)C2=O,128*,-17,72*,5,18
COc1ccc(CCNC(=O)C2CC(=O)N(C3CCCCCCC3)C2)cc1OC (stereo unspecified),0,-23,93*,-3,0
N#Cc1c(-c2ccc(F)cc2)noc1N,1,0,-4,?,96*
CN(C)C(=O)/C(=C\c1ccncc1)NC(=O)c1ccccc1,-1,1,39*,-7,4
CCCNC(=O)c1ccc2nc(CCc3ccccc3)oc2c1,1,3,.,.,.
O=C(COC(=O)CCNS(=O)(=O)c1ccccc1)NC(=O)Cc1ccccc1,0,-10,37*,5,0
COc1cc(-c2noc(C)c2C#CC2(N)CCCCC2)cc(OC)c1OC,0,-13,5,-4,-10
Cn1c(=O)oc2cc(NC(=O)CCl)ccc21,0,-5,32*,2,-1
CC1CCC(NC(=O)CCS(=O)(=O)c2ccc3c(c2)NC(=O)CS3)CC1 (stereo unspecified),1,-1,3,-2,-4
O=C(C1CCCO1)N1CCN(C(=S)Nc2ccc(F)cc2)CC1 (stereo unspecified),1,1,41*,2,-4
COc1ccc(CCNC(=O)Cc2c(C)c3c(cc(C)c4c(C)c(C)oc43)oc2=O)cc1,1,-7,.,.,.
CCOc1ccc(C(=O)Nc2ccc3nc(SCC(=O)N(C)c4ccccc4)sc3c2)cc1,-1,2,.,.,.
CCOC(=O)N1CCC(N2CCCC(C(=O)c3cccc(OC(C)C)c3)C2)CC1 (stereo unspecified),-2,12,18,-1,-5
Cn1c(=O)c2sccc2n(CC(=O)NCCC2=CCCCC2)c1=O,0,-2,-10,-2,-17
Clc1ccc(-c2ccc(CNCC3CCCO3)o2)cc1 (stereo unspecified),-2,-23,35*,3,-8
COC(=O)C1=C(C)NC(=O)C1(NC(=O)c1ccc(Cl)cc1)C(F)(F)F (stereo unspecified),0,0,.,.,.
CC1CCCN(CCOCCOc2ccc(Br)cc2Cl)C1 (stereo unspecified),1,-27,52*,0,-42
COc1ccc(C)cc1NC(=O)CCCN1C(=O)C(c2ccccc2)Oc2cccnc21 (stereo unspecified),-1,5,38*,-2,-36
Cc1ccc(S(=O)(=O)N(C)C)cc1NC(=O)COC(=O)c1n[nH]c(=O)c2ccccc12,0,-21,52*,-7,-19
CCOC(=O)N1CCN(S(=O)(=O)CCNC(=O)c2ccc(OC)cc2)CC1,0,-8,34*,-5,2
SMILES,D2 ag-1,D2 PAM-1,D2 antagonist,D2 ag-2,D2 PAM-2
c1coc(CNC2CCCCCCC2)c1,0,1,-5,-2,21
CCCCOc1ccc(C(=O)N2CCN(c3ccc(N4CCOCC4)nn3)CC2)cc1,-1,-3,1,2,0
COC(=O)CN1C(=O)CSc2ccc(S(=O)(=O)Nc3cccc(C)c3C)cc21,-1,-9,.,.,.
CC(C)(CNC(=O)c1ccc(-c2ccccc2Cl)o1)N1CCOCC1,-1,-5,40*,-4,-20
Cc1ccc(-c2noc(CCC(=O)NCCCN3CCN(c4cccc(Cl)c4)CC3)n2)cc1,0,8,-18,-5,-44
COc1ccc(/C(N)=N/OC(=O)c2ccco2)cc1OC,0,32*,-6,10,7
CC(C)(C)c1ccc(OCc2nc(-c3ccccn3)no2)c(Br)c1,0,7,38*,0,-21
CC(C)c1cc(C(F)(F)F)nc(NNc2nc(C(C)C)cc(C(F)(F)F)n2)n1,.,.,.,-3,3
COc1ccc(CCNC(=O)CN(c2cc(C(F)(F)F)ccc2Cl)S(C)(=O)=O)cc1,0,15,.,.,.
O=C(COC(=O)/C=C/c1cccs1)NC(c1ccccc1)c1ccccc1,-2,-5,-2,0,15
Cc1nc2sccn2c(=O)c1S(=O)(=O)Nc1ccc(N2CCN(C(=O)C(C)C)CC2)cc1,-1,51*!,-5,3,1
CCCCc1ccc(-n2nc3ccc(NC(=O)c4cc5ccccc5o4)cc3n2)cc1,1,3,.,.,.
CCOC(=O)c1c(NC(C)=O)sc2c(O)c(Br)cc(Br)c12,0,7,36*,2,13
COc1ccc(NC(=O)NCCCN2CCc3ccccc3C2)cc1,1,-34,43*,4,-9
Cc1cc(NC(=O)c2ccccc2F)nc2c1c(=O)oc1ccccc12,0,42*,-4,0,-7
CC1CN(C(=O)N2CCC(C(=O)NC3CCCCCC3)CC2)c2cc(Cl)ccc2O1 (stereo unspecified),1,5,.,.,.
O=C(COC(=O)/C=C/C(=O)N1CCN(c2ccccc2)CC1)NC(c1ccccc1)c1ccccc1,0,-8,69*,-3,-1
Cc1nn(C(=O)c2cccc(F)c2)c(C)c1S(=O)(=O)N1CCOCC1,0,0,.,.,.
Cc1ccsc1/C=N/NC(=O)c1nnn(-c2nonc2N)c1-c1ccc2c(c1)OCO2,1,-6,2,-2,0
O=c1ccc2ccccc2c2ccccc12,.,.,.,-7,-13
Fc1ccc(-n2cc(-c3ccccc3)c3c(N4CCOCC4)ncnc32)cc1,1,13,-2,?,20
CCN(CC(=O)Nc1cc(Cl)ccc1C)C(=O)CCOc1ccccc1C,0,-14,31*,-3,-36
CC(Oc1ccccc1)C(=O)NC1CCN(Cc2ccccc2)CC1 (stereo unspecified),0,-28,42*,-3,-20
